Assay outcomes deposited in PubChem BioAssay by several laboratories.
proKLK7 act: activators of human kallikrein-7 zymogen | P49862 | purified proKLK7, EDANS-DABCYL substrate fluorescence; 100% is mature enzyme control, 0% vehicle | activation, % at 7 µM | 370,000 compounds, 0.9% hits | AID 652039;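 active = activation above the mean of all tested compounds plus 3 SD, computed per campaign excluding outliers beyond control limits, cut at about 13% in these data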
Target sequence (P49862 whole entry, looked up): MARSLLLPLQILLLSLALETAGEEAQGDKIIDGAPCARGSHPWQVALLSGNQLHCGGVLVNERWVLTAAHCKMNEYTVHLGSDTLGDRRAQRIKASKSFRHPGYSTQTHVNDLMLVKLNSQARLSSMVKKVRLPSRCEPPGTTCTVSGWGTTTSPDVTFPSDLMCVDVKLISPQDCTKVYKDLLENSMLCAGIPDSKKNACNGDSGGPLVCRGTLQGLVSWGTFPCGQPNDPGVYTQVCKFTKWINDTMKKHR
ADAM10 inh: inhibits human ADAM10. O14672. recombinant ADAM10, EDANS/DABCYL FRET peptide cleavage, 3 h. inhibition, % at 7 µM. 370,000 compounds, 0.62% hits. AID 720582;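 active = inhibition above a per-campaign cutoff equal to the mean of compounds falling between control-based bounds plus 3 SD, cut at about 20% in these data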;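 also: 0% = DMSO wells while the 100% control is not disclosed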
ADAM17 inh: inhibits human ADAM17 | recombinant ADAM17, EDANS/DABCYL FRET peptide cleavage | P78536 | 370,000 compounds, 0.83% hits | inhibition, % at 6.95 µM | AID 720648;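 active = inhibition above the mean of compounds lying between control limits plus 3 SD, set per campaign, cut at about 8.5% in these data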;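 also: 0% = DMSO-only wells as the low control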
NR3A LBD binder: modulates the human NR3A ligand-binding domain; NR3A LBD differential scanning fluorimetry, Tm shift; 0% = protein alone, 100% = glycine-bound protein; Tm shift relative to glycine control, % at 25 µM; 340,000 compounds, 2.5% hits; AID 1259313;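 active = melting temperature shift of at least 10% of the positive control shift, at one fixed dose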
FAS-TE inh: inhibitors of human fatty acid synthase thioesterase domain; recombinant FAS-TE, OMFH fluorogenic substrate, fluorescence endpoint; AID 602261; inhibition, % at 15 µM; 360,000 compounds, 0.67% hits; P49327;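 active = compounds whose normalised, plate-corrected inhibition of enzyme fluorescence in the single-dose primary screen is 50% or more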;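 also: 0% = DMSO with enzyme and 100% = substrate without enzyme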
KLK7 act conf: proKLK7 activation, confirmation | purified proKLK7, EDANS-DABCYL substrate fluorescence; scaled: vehicle 0, mature enzyme 100 | AID 686949 | shares compounds with proKLK7 act | 3,200 compounds, 68% hits | activation, % at 7 µM;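 active = activation, as change over the incubation, above the mean of all tested compounds plus 3 SD, cut at about 13% in these data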
EDANS interfere: counter-screen for kallikrein-7 activators: EDANS-DABCYL optical interference; shares compounds with proKLK7 act; activation, % at 7 µM; 3,200 compounds, 80% hits; EDANS-DABCYL substrate fluorescence interference, no enzyme, 4 h; solvent 0%, active enzyme control 100%;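 active = activation above the all-compound mean plus 3 SD, ignoring values outside control-based bounds, cut at about 4.8% in these data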;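 also: value is the 4 h activation minus the activation read at time zero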
EDANS interf: optically interferes with EDANS-DABCYL fluorescence, kallikrein-7 activator counter-screen. shares compounds with proKLK7 act. EDANS-DABCYL peptide fluorescence interference, no enzyme. EC50, µM. 250 compounds, 20% hits. AID 720493;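 active = compounds that raise the fluorescence signal in this interference counterscreen, with EC50 at or below 10 µM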;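 also: intact quenched peptide substrate alone read at 355 nm excitation and 520 nm emission; signal is fluorescence gain from T0 to T4 after four hours at room temperature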
* marks the source's active call; other numbers are inactive results. Compounds with a hit are over-represented: about 4.6% of the library has one in this group of screens.

What do the screens show for `COC(=O)[C@]12C[C@H](CC(=O)NCCC(C)C)C(=O)N(Cc3cccc4ccccc34)C1=C[C@H](COCc1ccccc1)O[C@@H]2C`?
proKLK7 act: 0; ADAM10 inh: 9; ADAM17 inh: 2

Results for NC(=S)N/N=C/c1ccccc1OC(=O)c1cc2ccccc2oc1=O ?
proKLK7 act: 42*; ADAM10 inh: -62; ADAM17 inh: -20; NR3A LBD binder: 1; FAS-TE inh: -4; KLK7 act conf: 228*; EDANS interfere: 200*

Results for COc1ccc2nc3cc(Cl)ccc3c(Nc3ccc(O)c(CN4CCN(C)CC4)c3)c2c1 ?
proKLK7 act: 22*; ADAM10 inh: -483; ADAM17 inh: -111; NR3A LBD binder: -7; FAS-TE inh: -4; KLK7 act conf: 32*; EDANS interfere: 22*; EDANS interf: >69

How did COc1ccccc1-c1c(C)oc2c(CN3CCN(CCO)CC3)c(O)ccc2c1=O do in these assays?
proKLK7 act: 72*; ADAM10 inh: inactive; ADAM17 inh: inactive; NR3A LBD binder: 1; FAS-TE inh: -6; KLK7 act conf: 68*; EDANS interfere: 75*

What do the screens show for `CCC(C)NC(=O)c1cc2c(=O)n3cccc(C)c3nc2s1` (stereo unspecified)?
proKLK7 act: 20*; ADAM10 inh: inactive; ADAM17 inh: inactive; NR3A LBD binder: -1; FAS-TE inh: -2; KLK7 act conf: 18*; EDANS interfere: -3; EDANS interf: >70

How did O=C(CSc1nnc(COc2ccccc2)n1-c1ccccc1)Nc1ccc(S(=O)(=O)Nc2nccs2)cc1 do in these assays?
proKLK7 act: 0; ADAM10 inh: 14; ADAM17 inh: 4

Results for COc1cc(OC)c(-c2nnc(-c3ccc(OC)c(OC)c3OC)o2)cc1OC ?
proKLK7 act: 13*; ADAM10 inh: -404; ADAM17 inh: -167; NR3A LBD binder: 0; FAS-TE inh: -2; KLK7 act conf: -34; EDANS interfere: -33

Results for COC(=O)C1CN(Cc2cn(CCOC(C)=O)nn2)CCS(=O)(=O)N1Cc1ccc(Cl)cc1 (stereo unspecified) ?
proKLK7 act: 1; ADAM10 inh: -5; ADAM17 inh: 0

How did Nc1nc2c(ncn2[C@@H]2O[C@H](C(=O)N[C@H](Cc3ccccc3)C(=O)O)[C@@H](O)[C@H]2O)c(=O)[nH]1 do in these assays?
proKLK7 act: 0; ADAM10 inh: -10; ADAM17 inh: -3

What do the screens show for `CN1CCN(C(=O)c2cc3c(ccc4ccccc43)oc2=O)CC1`?
proKLK7 act: 56*; ADAM10 inh: inactive; ADAM17 inh: -496; NR3A LBD binder: -1; FAS-TE inh: -4; KLK7 act conf: 22*; EDANS interfere: 21*

What do the screens show for `Cc1ccc(NC(=O)C2=C(O)c3ccccc3N(C)S2(=O)=O)cc1`?
proKLK7 act: 51*; ADAM10 inh: -268; ADAM17 inh: -63; NR3A LBD binder: -7; FAS-TE inh: -2; KLK7 act conf: 6; EDANS interfere: 9.3*

What do the screens show for `O=C1NC(Cc2ccc(O)cc2)c2nc3ccc(Cl)cc3c(=O)n2-c2cc3ccccc3cc21` (stereo unspecified)?
proKLK7 act: -2; ADAM10 inh: -3; ADAM17 inh: 2; FAS-TE inh: 19

How did CCOC(=O)c1[nH]c2ccc(OC)cc2c1NC(=O)CCN1CCC(C)CC1 do in these assays?
proKLK7 act: 21*; ADAM10 inh: -358; ADAM17 inh: -94; NR3A LBD binder: 3; KLK7 act conf: 9; EDANS interfere: 6.8*

Results for Cn1cccc1C(=O)N1CCN(S(=O)(=O)c2ccc(Br)s2)CC1 ?
proKLK7 act: 1; ADAM10 inh: -3; ADAM17 inh: 0

Results for COC(=O)c1nc2ccc(N3CCOCC3)cc2c(C)c1C(=O)OC ?
proKLK7 act: 22*; ADAM10 inh: -36; ADAM17 inh: -13; NR3A LBD binder: -2; FAS-TE inh: -5; KLK7 act conf: 2; EDANS interfere: 25*

What do the screens show for `CCOC(=O)C[n+]1ccc2c([nH]c3ccccc32)c1C`?
proKLK7 act: 36*; ADAM10 inh: inactive; ADAM17 inh: -475; NR3A LBD binder: 0; FAS-TE inh: -7; KLK7 act conf: 47*; EDANS interfere: 72*

How did Cc1c(NS(=O)(=O)c2cc3c(cc2Br)CCN3C(=O)C2CC2)c(=O)n(-c2ccccc2)n1C do in these assays?
proKLK7 act: -1; ADAM10 inh: -3; ADAM17 inh: 0

What do the screens show for `CCc1cc2c(nc1CC)CCCN2CCOC`?
proKLK7 act: 29*; ADAM10 inh: -358; ADAM17 inh: -100; KLK7 act conf: -10; EDANS interfere: -10

What do the screens show for `N#Cc1c(N)n(-c2ccc(C(=O)O)cc2)c2nc3ccccc3nc12`?
proKLK7 act: 69*; ADAM10 inh: inactive; ADAM17 inh: inactive; NR3A LBD binder: -1; FAS-TE inh: -6; KLK7 act conf: 79*; EDANS interfere: 79*

How did O=C(NN=Cc1ccc(O)c(O)c1)c1ccccc1 do in these assays?
FAS-TE inh: -1

Results for Cc1cc(C)c2c(N)c(C(=O)Nc3ncc(C)s3)sc2n1 ?
proKLK7 act: 33*; ADAM10 inh: inactive; ADAM17 inh: -188; NR3A LBD binder: -8; FAS-TE inh: -6; KLK7 act conf: -27; EDANS interfere: -48

Results for Cc1ccc(-n2c(SCC(=O)Nc3ccc4c(c3)OCCO4)nnc2-c2cnccn2)cc1 ?
proKLK7 act: 0; ADAM10 inh: -2; ADAM17 inh: 0

What do the screens show for `CN(c1cccnc1)c1ccc(NC(=O)Cc2cn(Cc3ccccc3)c3ccccc23)cc1Br`?
proKLK7 act: 1; ADAM10 inh: 2; ADAM17 inh: 3

Results for COCCCNC(=O)CCc1nc2cccnc2n1Cc1ccccc1 ?
proKLK7 act: 1; ADAM10 inh: -5; ADAM17 inh: -5; NR3A LBD binder: 1; FAS-TE inh: -6

What do the screens show for `COc1cc(/C=N/NC(=O)c2ccc3c(c2)OCO3)ccc1O`?
proKLK7 act: 1; ADAM10 inh: -2; ADAM17 inh: -4; NR3A LBD binder: -12; FAS-TE inh: -5

How did Cc1ccccc1NC(=O)OCCCN1C(=O)CCC12CCC(C)CC2 (stereo unspecified) do in these assays?
proKLK7 act: 0; ADAM10 inh: -3; ADAM17 inh: -2

What do the screens show for `CC(C)Cn1c(N)c(C(=O)NCCN2CCOCC2)c2nc3ccccc3nc21`?
proKLK7 act: 57*; ADAM10 inh: inactive; ADAM17 inh: -441; NR3A LBD binder: -33; FAS-TE inh: 1; KLK7 act conf: -93; EDANS interfere: -108
